About 500 (1.3%) of roughly 39,000 compounds were called active. The full list was thinned out, with actives kept by preference.
system: S. aureus RN4220; experiment: growth inhibition call (relative growth <= 0.2); details: 50 µM

Row | Structure (SMILES) | growth inhibition call
1 | COCCn1cc2c(n1)[C@H](CNC(=O)CS(C)(=O)=O)OCC2 | inactive
2 | COc1ccc(CN(C)C[C@@H]2Oc3ccc(NC(=O)Nc4ccc(C(F)(F)F)cc4)cc3CC(=O)N([C@H](C)CO)C[C@@H]2C)cc1 | inactive
3 | Cn1c(=O)c2c(ncn2CC(=O)N2CCN(c3ccccc3F)CC2)n(C)c1=O | inactive
4 | CO[C@@]1(NC(=O)[C@@H](C(=O)O)c2ccc(O)cc2)C(=O)N2C(C(=O)O)=C(CSc3nnnn3C)CO[C@@H]21 | inactive
5 | C[C@@H]1CCCCO[C@@H](CN(C)C(=O)Nc2ccc(F)cc2)[C@H](C)CN([C@H](C)CO)C(=O)c2cc(NS(=O)(=O)c3ccc(F)cc3)ccc2O1 | inactive
6 | CC1CCc2cc(F)cc3c(=O)c(C(=O)O)cn1c23 (stereo not given) | active
7 | O=C(C[C@@H]1CC[C@@H]2[C@H](COC[C@H](O)CN2C(=O)Nc2ccc(Cl)c(Cl)c2)O1)NCc1ccncc1 | inactive
8 | CC(C)(c1cc(Br)c(O)c(Br)c1)c1cc(Br)c(O)c(Br)c1 | active
9 | CCC1OC(=O)CC(O)C(C)C(OC2OC(C)C(O)C(N(C)C)C2O)C(CCN2CC(C)CC(C)C2)CC(C)C(=O)C=CC(C)=CC1COC1OC(C)C(O)C(OC)C1OC (stereo not given) | active
10 | O=C(C[C@@H]1CC[C@H]2[C@@H](COC[C@@H](O)CN2C(=O)Nc2ccc(C(F)(F)F)cc2)O1)NCCc1ccncc1 | active
11 | C[C@@H]1CN([C@@H](C)CO)C(=O)Cc2cc(NC(=O)Nc3ccc(F)cc3)ccc2O[C@@H]1CN(C)Cc1ccc(C(=O)Nc2ccccc2N)cc1 | inactive
12 | CCc1ccc(OC[C@@H](O)CN)cc1 | inactive
13 | CN[C@@H](C)C(=O)N[C@H]1CN(C(=O)CC(C)C)CC[C@H]2CC[C@@H](C(=O)NC(c3ccccc3)c3ccccc3)N2C1=O | inactive
14 | C[C@@H]1CCCCO[C@@H](CN(C)C(=O)c2ccncc2)[C@H](C)CN([C@H](C)CO)C(=O)c2cc(NC(=O)C3CCCCC3)ccc2O1 | inactive
15 | C[C@H]1CN([C@@H](C)CO)C(=O)c2cc(NS(C)(=O)=O)ccc2O[C@@H]1CN(C)C(=O)Nc1ccc(F)cc1 | inactive
16 | Cc1noc(C)c1S(=O)(=O)Nc1ccc2c(c1)C(=O)N([C@H](C)CO)C[C@H](C)[C@@H](CN(C)Cc1ccncc1)O2 | inactive
17 | C[C@@H]1CN([C@@H](C)CO)C(=O)c2cc(NC(=O)Nc3cccc4ccccc34)ccc2O[C@@H]1CN(C)Cc1ccc(C(F)(F)F)cc1 | inactive
18 | CC[C@@H](C)CCCCC(=O)N[C@@H](CCN)C(=O)N[C@H](C(=O)N[C@@H](CCN)C(=O)N[C@H]1CCNC(=O)[C@H]([C@@H](C)O)NC(=O)[C@H](CCN)NC(=O)[C@H](CCN)NC(=O)[C@H](CC(C)C)NC(=O)[C@@H](Cc2ccccc2)NC(=O)[C@@H](CCN)NC1=O)[C@@H](C)O | inactive
19 | COc1cc(NC(=O)c2cccc(-n3cc(NC(=O)Nc4cccc(C)c4)cn3)c2)cc(OC)c1OC | inactive
20 | CCCNC(=O)N1C[C@H](O)COC[C@H]2O[C@@H](CC(=O)N3CCOCC3)CC[C@@H]21 | inactive
21 | NCc1ccccc1-n1cccn1 | inactive
22 | C=CCOC(=O)[C@H]1[C@@H]2C(=O)O[C@@H](c3ccccc3)[C@@H](c3ccccc3)N2[C@@H](c2ccc(OCCOC(=O)[C@@H]3C[C@@H]4C(=O)N[C@@H](CC(C)C)C(=O)N4[C@@H]3c3ccc(O)cc3)cc2)[C@]12C(=O)Nc1ccccc12 | inactive
23 | C[C@H]1CCCCO[C@@H](CN(C)Cc2ccc3c(c2)OCO3)[C@@H](C)CN([C@@H](C)CO)C(=O)c2cc(NC(=O)CCC(F)(F)F)ccc2O1 | inactive
24 | O=C(/C=c1/nc2c([nH]c1=O)=NON2)c1ccccc1 | active

Row | Structure (SMILES) | growth inhibition call
25 | C#CCN([C@H](/C=C/C1CC1)[C@@H](O)Cc1ccccc1)[C@@H](Cc1ccc(-n2cc(C(=O)NO)nn2)cc1)C(=O)OC | inactive
26 | CC(C)NC(=O)N[C@@H]1C=C[C@H](CC(=O)O)O[C@H]1CO | inactive
27 | O=S(=O)(O)c1cc(O)ccc1O | inactive
28 | CC1=CC(=O)c2ccccc2C1=O | active
29 | O=C(O)[C@H]1/C(=C/CO)O[C@@H]2CC(=O)N21 | inactive
30 | C[C@H](CO)N1C[C@H](C)[C@H](CN(C)Cc2ccc(Cl)c(Cl)c2)Oc2ccc(NC(=O)Cn3cnnn3)cc2CC1=O | inactive
31 | C[C@H]1CCCCO[C@H](CN(C)CC2CCCCC2)[C@@H](C)CN([C@@H](C)CO)C(=O)c2cc(NC(=O)Nc3cccc4ccccc34)ccc2O1 | inactive
32 | COc1ccc(NC(=O)N(C)C[C@H]2Oc3c(NC(=O)CCCCCC(=O)Nc4ccccc4N)cccc3C(=O)N([C@H](C)CO)C[C@@H]2C)cc1 | inactive
33 | CCOc1ccc(Nc2c3ccccc3nc3ccccc23)cc1 | inactive
34 | O=C1CCNc2cc3ccccc3cc21 | active
35 | CC(N)O.Cc1cc(CC(C)CC(C)(C)C)n(O)c(=O)c1 (stereo not given) | active
36 | Cc1ccc(S(=O)(=O)N(C)C[C@H]2Oc3ccc(NC(=O)NC(C)C)cc3CC(=O)N([C@H](C)CO)C[C@H]2C)cc1 | inactive
37 | Cc1ccc(C)c(Cc2cc(Cl)ccc2Cl)c1 | inactive
38 | C[C@H](O)[C@H](O)[C@@H](O)[C@@H](O)/C=N/NC(=O)c1ccc(C(=O)NO)cc1 | inactive
39 | COc1ccc(NC(=O)N(C)C[C@H]2Oc3c(NC(=O)c4cc(C)nn4C)cccc3C(=O)N([C@H](C)CO)C[C@H]2C)cc1 | inactive
40 | CCNC(=O)C[C@@H]1CC[C@H](NC(=O)C2CCOCC2)[C@@H](CO)O1 | inactive
41 | CN1CCN(c2c(F)cc3c(=O)c(C(=O)O)cn4c3c2OCN4C)CC1 | active
42 | COc1c(N2CC3CCCNC3C2)c(F)cc2c(=O)c(C(=O)O)cn(C3CC3)c12.Cl (stereo not given) | active
43 | O=c1[nH]c(=O)c2cc(Br)ccc2[nH]1 | inactive
44 | CC(=O)Oc1cc2c(c(C)c1OC(C)=O)CC=C1[C@@]2(C)CC[C@@]2(C)[C@H]3C[C@](C)(C(=O)O)CC[C@]3(C)CC[C@]12C | active
45 | CCNC(=O)C[C@H]1C=C[C@H](NC(=O)C2CC2)[C@H](CO)O1 | inactive
46 | COc1ccc(S(=O)(=O)N(C)C[C@@H]2Oc3cc(C4=CCCC4)ccc3S(=O)(=O)N([C@@H](C)CO)C[C@@H]2C)cc1 | inactive
47 | O=c1[nH]c(=O)c2ccccc2[nH]1 | inactive
48 | c1ccc(Nc2nc(-c3ccccc3)nc3ccccc23)cc1 | inactive

Row | Structure (SMILES) | growth inhibition call
49 | Cc1noc(C)c1S(=O)(=O)N(C)C[C@@H]1OCCCC[C@H](C)Oc2ccc(NC(=O)Nc3cccc4ccccc34)cc2C(=O)N([C@H](C)CO)C[C@H]1C | inactive
50 | COc1cc(C(=O)NS(=O)(=O)c2ccccc2C)ccc1Cc1cn(C)c2ccc(NC(=O)OC3CCCC3)cc12 | active
51 | CC1(C)Cc2c(-c3ccccc3)c(-c3ccc(Cl)cc3)c(CC(=O)O)n2C1 | active
52 | COCCNC(=O)C[C@@H]1C[C@H]2c3cc(NS(C)(=O)=O)ccc3O[C@H]2[C@@H](CO)O1 | inactive
53 | CC(C)c1cc2c(cc1S(=O)(=O)O)[C@@]1(C)CCC[C@@](C)(C(=O)O)[C@@H]1CC2 | inactive
54 | COc1ccc(CN(C)C[C@@H]2OCCCC[C@H](C)Oc3ccc(NC(=O)CCC(F)(F)F)cc3C(=O)N([C@H](C)CO)C[C@H]2C)cc1 | inactive
55 | Cn1cnc(S(=O)(=O)N2C[C@H](O)COC[C@@H]3O[C@H](CC(=O)NC4CCCC4)CC[C@H]32)c1 | inactive
56 | C[C@H](CO)N1C[C@H](C)[C@H](CN(C)C(=O)CCC(F)(F)F)OCCCC[C@H](C)Oc2ccc(NC(=O)C3CCCCC3)cc2C1=O | inactive
57 | C[C@@H]1CN([C@H](C)CO)C(=O)Cc2cc(NC(=O)Nc3ccc4c(c3)OCO4)ccc2O[C@H]1CN(C)S(C)(=O)=O | inactive
58 | O=C(C[C@@H]1CC[C@H]2[C@@H](COC[C@H](O)CN2C(=O)Nc2ccc(C(F)(F)F)cc2)O1)NCCc1ccncc1 | active
59 | C[C@@]1(F)[C@H](O)[C@@H](CO)O[C@H]1n1ccc(N)nc1=O | inactive
60 | COC12C(COC(N)=O)C3=C(C(=O)C(C)=C(N)C3=O)N1CC1NC12 (stereo not given) | active
61 | Cc1noc(C)c1S(=O)(=O)N(C)C[C@@H]1OCCCC[C@@H](C)Oc2ccc(NC(=O)Nc3ccc(C(F)(F)F)cc3)cc2C(=O)N([C@@H](C)CO)C[C@@H]1C | inactive
62 | COC(=O)[C@@H]1N2C(=O)[C@@H](N3CC4=C[C@@H](C5CC5)n5c(=O)n(C)c(=O)n5[C@@H]4[C@@H]3[C@@H](O)Cc3ccccc3)[C@H]2SC1(C)C | inactive
63 | COc1ccc(S(=O)(=O)N(C)C[C@@H]2Oc3ccc(NC(=O)C4CC4)cc3CC(=O)N([C@@H](C)CO)C[C@H]2C)cc1 | inactive
64 | C[C@@H]1CN([C@H](C)CO)C(=O)c2cc(NC(=O)C3CCCCC3)ccc2O[C@@H](C)CCCCO[C@@H]1CN(C)C(=O)Nc1ccccc1 | inactive
65 | CCCNC(=O)N1[C@@H]2c3cccc(=O)n3C[C@H]1[C@H](CO)[C@H]2C(=O)NCC(F)(F)F | inactive
66 | C[C@H]1CN([C@@H](C)CO)C(=O)c2cc(NS(C)(=O)=O)ccc2O[C@H]1CN(C)C(=O)NC1CCCCC1 | inactive
67 | COc1ccc(NC(=O)Nc2ccc3c(c2)C(=O)N([C@@H](C)CO)C[C@@H](C)[C@H](CN(C)Cc2ccncc2)OCCCC[C@@H](C)O3)cc1 | inactive
68 | COCCOC(=O)N1C(=O)[C@@]2(c3cc(C#CCC(C(=O)OC)C(=O)OC)ccc31)[C@H](c1ccc(OCCO)cc1)N1[C@H](c3ccccc3)[C@H](c3ccccc3)OC(=O)[C@H]1[C@@H]2C(=O)N1CCCCCCC1 | inactive
69 | C[C@H]1CN([C@@H](C)CO)C(=O)Cc2cc(NC(=O)Nc3cccc4ccccc34)ccc2O[C@@H]1CN(C)C(=O)Nc1ccc(F)cc1 | inactive
70 | CCn1cc(C(=O)O)c(=O)c2ccc(C)nc21 | inactive
